Data: ChEMBL document CHEMBL1157539, “Thousands of chemical starting points for antimalarial lead identification” (Nature, 2010)

Tests used:
Type in all cases: functional
Plasmodium falciparum [1] = assay: GSK_TCMDC: Inhibition of Plasmodium falciparum 3D7 in whole red blood cells, using parasite LDH activity as an index of growth. Test compounds present at 2uM
Plasmodium falciparum [2] = assay: GSK_TCMDC: Inhibition of Plasmodium falciparum Dd2 in whole red blood cells, using parasite LDH activity as an index of growth. Test compounds present at 2uM
HepG2 = assay: GSK_TCMDC: Percent inhibition of human HepG2 cell line. Test compounds present at 10uM.

SMILES	Inhibition (Plasmodium falciparum [1]) [%]	Inhibition (Plasmodium falciparum [2]) [%]	Inhibition (HepG2) [%]
Cc1ccc(S(=O)(=O)N(C)c2ccccc2C(=O)Nc2ccccc2Oc2ccccc2)cc1	98	90	5
Nc1nc(N)c2c(Cl)c(N3CCOCC3)ccc2n1	96	3	65
COc1cccc(OC)c1OCCCOc1c(C)nc(N)nc1N.Cl	97	0	31
CNc1ccc(CNCc2cccc(-c3ccc(-c4nc5cccc(C)c5[nH]4)s3)c2)cc1.O=C(O)C(F)(F)F	100	88	23
Cc1cc(=NN=Cc2ccc(F)cc2)c2cc(C(F)(F)F)ccc2[nH]1	100	99	2
COc1cccc(-c2cc(C(=O)Nc3ccc4[nH]c(-c5ccccc5)nc4c3)[nH]n2)c1.O=C(O)C(F)(F)F	100	65	68
O=C(Nc1ccc(N2CCCCC2)c(Cl)c1)c1ccco1	96	95	0
O=C1Nc2cccc3c2C1(CCCCN1CCC(c2c(-c4ccccc4)[nH]c4ccccc24)CC1)CCC3 (stereo not drawn)	84	33	18
Cc1ccc(-c2ccc3c(c2)C=C(C(=O)NC2CCN(CCNC(=O)c4cccc(C(F)(F)F)c4)CC2)CCC3)cc1.O=C(O)C(F)(F)F	100	56	25
Cc1cccc(C)c1CNc1ccnc2cc(Br)ccc12.Cl	95	99	24
CC1(C)OC[C@]2(C)[C@@H](CC[C@]3(C)C4=CC(=O)CCC4CC[C@@H]23)O1 (stereo partly drawn)	97	95	0
